# Measured values taken from PubChem BioAssay.
# Activity calls are given as the source filed them. Rule as the data show it, unless noted: active = inhibition above about 30%; inactive = the rest.
# Key:
# [1] = reducers of endogenous Her2 protein level, primary screen, SKBR3 breast tumor cells, AlphaScreen, ATP viability (AID 461;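 active = Her2 level under about 52% in both replicate screens, with viability over 70% of control, limit read from the data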;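 as to Her2 level: lower value means less Her2 protein in the cells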;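 as to viability: percent of carrier control wells set as 100% viability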); settings: 18-24 h, measured here: SKBR3 viability, ATP luminescence, at 10 µM
# [2] = biological target: Receptor tyrosine-protein kinase erbB-2 (Homo sapiens) (UniProt P04626); test: as above; settings: 18-24 h, at 10 µM, stronger effect = lower value
# Receptor tyrosine-protein kinase erbB-2 (Homo sapiens), sequence (P04626 whole entry, looked up): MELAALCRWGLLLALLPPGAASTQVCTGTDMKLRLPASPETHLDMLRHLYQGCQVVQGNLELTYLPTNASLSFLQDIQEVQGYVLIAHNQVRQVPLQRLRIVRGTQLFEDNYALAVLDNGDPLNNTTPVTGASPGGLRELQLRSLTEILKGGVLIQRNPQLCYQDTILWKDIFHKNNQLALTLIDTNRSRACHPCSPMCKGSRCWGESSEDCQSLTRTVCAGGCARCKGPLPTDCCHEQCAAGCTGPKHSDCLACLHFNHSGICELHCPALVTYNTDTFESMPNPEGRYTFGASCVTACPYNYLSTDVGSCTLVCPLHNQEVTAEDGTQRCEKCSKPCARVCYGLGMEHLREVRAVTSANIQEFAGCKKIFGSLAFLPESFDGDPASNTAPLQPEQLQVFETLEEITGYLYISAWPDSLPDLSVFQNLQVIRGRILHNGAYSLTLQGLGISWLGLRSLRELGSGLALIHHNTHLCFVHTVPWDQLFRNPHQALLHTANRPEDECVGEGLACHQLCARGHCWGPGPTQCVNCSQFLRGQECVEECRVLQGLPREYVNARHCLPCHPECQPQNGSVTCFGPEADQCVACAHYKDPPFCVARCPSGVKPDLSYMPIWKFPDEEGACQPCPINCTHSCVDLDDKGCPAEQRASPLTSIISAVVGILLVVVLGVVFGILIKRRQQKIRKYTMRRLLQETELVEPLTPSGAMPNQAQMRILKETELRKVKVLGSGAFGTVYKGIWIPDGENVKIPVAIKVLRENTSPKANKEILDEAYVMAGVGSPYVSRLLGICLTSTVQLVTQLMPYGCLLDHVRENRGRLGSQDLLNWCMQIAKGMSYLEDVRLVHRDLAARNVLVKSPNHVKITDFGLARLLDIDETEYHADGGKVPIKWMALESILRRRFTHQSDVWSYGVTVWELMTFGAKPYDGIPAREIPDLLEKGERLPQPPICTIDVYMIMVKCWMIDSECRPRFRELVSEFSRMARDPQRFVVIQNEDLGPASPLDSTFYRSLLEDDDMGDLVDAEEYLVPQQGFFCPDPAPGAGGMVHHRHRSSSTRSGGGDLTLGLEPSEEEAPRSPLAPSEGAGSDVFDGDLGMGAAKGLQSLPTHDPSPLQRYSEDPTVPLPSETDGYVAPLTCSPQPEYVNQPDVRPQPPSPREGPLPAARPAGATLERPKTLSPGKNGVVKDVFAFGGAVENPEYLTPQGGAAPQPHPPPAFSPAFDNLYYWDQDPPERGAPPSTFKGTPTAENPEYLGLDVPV
# [3] = SK-BR-3 cell growth inhibitors, pilot screen, 24 h, human (AID 572;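 active = viability at or below 10% of carrier control in both of two separate runs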;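 also: compound exposure lasted between 18 and 24 h rather than exactly 24 h; 100% = carrier-treated control wells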); settings: SK-BR-3 viability, CellTiter-Glo luminescence, at 10 µM, stronger effect = lower value
# [4] = HUVEC growth inhibition – cell-based, human, primary screen (AID 575;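 active = viability at or below 30% in both replicate assays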;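 also: 100% = median of untreated cell wells with 0.1% DMSO on each plate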); settings: HUVEC proliferation, CellTiter-Glo luminescence, 72 h; at 10 µM; stronger effect = lower value
# [5] = growth inhibitors of H69AR lung tumor, primary screen, human, duplicate replicates (AID 580;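 active = viability at or under a set limit in both replicates, limit being median viability minus 3 SD, cut at about 48% in these data, passing the limit was not always enough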;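 also: 100% = mean luminescence of untreated wells and 0% = no signal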); settings: H69AR lung tumor cells viability, ATP luminescence, 72 h; at 10 µM; stronger effect = lower value
# [6] = reversal of MRP1-mediated doxorubicin resistance, pilot screen, H69AR cells, doxorubicin co-treatment (AID 601;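 active = viability loss from added drug above about 55%, and viability with drug at most 40%, in both replicates, limit read from the data, passing the limit was not always enough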); settings: CellTiter-Glo, 72 h, at 10 µM; for differential viability (reversal): stronger effect = higher value
# [7] = 384-well plate pilot, post-Golgi transport modulator project, inhibition of yeast transport mutant growth (AID 636; in the data active = inhibition above about 31%); settings: absorbance 615 nm, about 18 h, stronger effect = higher value
# [8] = growth suppression of yeast trafficking mutant, preliminary HTS, modulators of trafficking downstream of Golgi apparatus project, 1536-format plate, OD 615 nm (AID 637); settings: yeast transport mutant growth, absorbance 615 nm, 18 h; stronger effect = higher value
# [9] = H69AR cells + 2 uM doxorubicin, measured here: viability with 2 uM doxorubicin, stronger effect = lower value
# [10] = H69AR cells, compound alone cytotoxicity
Structure (SMILES),viability [1] [%],Her2 level [2],viability [3],viability [4],viability [5],differential viability (reversal) ([6]; H69AR cells + 2 uM doxorubicin),"viability [6, 9] [%]","viability [6, 10] [%]",inhibition [7],inhibition [8]
O=C(c1ccco1)N1CCN(c2c(-c3ccccc3)c3cc(Cl)ccc3[nH]c2=O)CC1,94,61.5% (inactive),94% (inactive),52.4% (inactive),24.5% (active),17.6% (inactive),6.86,24.5,-2.11% (inactive),7.42% (inactive)
COc1ccc(CC(=O)NCc2ccccc2)cc1S(=O)(=O)N1CCOCC1,110,106% (inactive),110% (inactive),93.5% (inactive),89% (inactive),-9.06% (inactive),98.1,89,-2.5% (inactive),5.82% (inactive)
Cc1cc(C(=O)Cn2cncn2)c(C)n1CCc1ccc(F)cc1,64,80% (inactive),64% (inactive),105% (inactive),89.2% (inactive),-5.71% (inactive),95,89.2,-5.41% (inactive),3.11% (inactive)
Cc1ccc(-n2nnnc2SCC(=O)N2CCc3ccccc3C2)cc1,113,82.5% (inactive),113% (inactive),99.9% (inactive),82.1% (inactive),-8.77% (inactive),90.8,82.1,-2.5% (inactive),0.48% (inactive)
COc1ccccc1-c1coc2c(CN3CCN(CCO)CC3)c(O)ccc2c1=O,87.5,93.5% (inactive),87.5% (inactive),94.5% (inactive),106% (inactive),18.9% (inactive),87.5,106,-4.27% (inactive),0.65% (inactive)
COc1ccccc1N1CCN(S(=O)(=O)CC23CCC(CC2=O)C3(C)C)CC1 (stereo not given),102,94% (inactive),102% (inactive),76.9% (inactive),84.5% (inactive),0.875% (inactive),83.6,84.5,-0.52% (inactive),-3.67% (inactive)
COc1ccccc1C(=O)NC(C)C(c1cccs1)N1CCN(C)CC1 (stereo not given),103,149% (inactive),103% (inactive),78.9% (inactive),91.1% (inactive),-0.4% (inactive),91.5,91.1,1.58% (inactive),-6.67% (inactive)
COc1ccc(NC(=O)c2oc3ccc(S(=O)(=O)N4CCC5(CC4)OCCO5)cc3c2C)cc1,87.5,90.5% (inactive),87.5% (inactive),39.4% (inactive),37.5% (active),-5.32% (inactive),42.8,37.5,1.17% (inactive),-14.8% (inactive)
O=c1[nH]c2cc3c(cc2cc1C(c1nnnn1Cc1ccccc1)N1CCCc2ccccc21)OCO3 (stereo not given),98.5,95.5% (inactive),98.5% (inactive),79.3% (inactive),61.6% (inactive),-0.235% (inactive),61.8,61.6,-3.73% (inactive),4.43% (inactive)
CN(C(=O)c1ccncc1)C1CC(C)(C)N(O)C(C)(C)C1,124,96.5% (inactive),124% (inactive),87.7% (inactive),92.3% (inactive),-1.93% (inactive),94.2,92.3,-7.11% (inactive),-6.36% (inactive)
CN(C)Cc1cn(CCC(=O)O)c2ccccc12,96,106% (inactive),96% (inactive),88.5% (inactive),101% (inactive),2.96% (inactive),98.2,101,-1.22% (inactive),-1.8% (inactive)
Cc1ccc(S(=O)(=O)C2(C(=O)N3CCCCCC3)CC2)cc1,96.5,83% (inactive),96.5% (inactive),93.8% (inactive),107% (inactive),1.4% (inactive),105,107,-2.73% (inactive),-0.95% (inactive)
COc1ccc(C2C(C(C)=O)=C(O)C(=O)N2C)c(OC)c1 (stereo not given),102,104% (inactive),102% (inactive),109% (inactive),114% (inactive),22.1% (inactive),91.7,114,1.3% (inactive),-0.83% (inactive)
CCOc1ccc(CCNC(=O)CCc2nc(-c3ccc(OC)cc3)no2)cc1OCC,86.5,104% (inactive),86.5% (inactive),81.9% (inactive),94.3% (inactive),-5.12% (inactive),99.4,94.3,-1.05% (inactive),3.17% (inactive)
CSc1ccccc1C(=O)NC1CC2CCC1C2 (stereo not given),102,89.5% (inactive),102% (inactive),92.9% (inactive),94.8% (inactive),7.59% (inactive),87.2,94.8,-5.33% (inactive),5.65% (inactive)
CC(C)Oc1ccc(C2C(C(=O)c3ccco3)=C(O)C(=O)N2CCCN(C)C)cc1 (stereo not given),89,99.5% (inactive),89% (inactive),118% (inactive),110% (inactive),8.15% (inactive),102,110,-1.18% (inactive),8.2% (inactive)
